Values joined by “and” are separate entries in the source; they are usually repeats but may differ in a detail not shown here. Identical values can stand only once. Active and inactive are the calls of the source.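 The calls were made as follows, unless noted: active = normalized viability below 100% at a tested concentration; inactive = the rest.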
Tests used:
[1] = liver-stage malaria parasite growth inhibition, primary screen, cell-based, HepG2, luciferase luminescence, HepG2 viability (AID 624349; in the data active = parasite load remaining mostly below about 12%, no sharp cut-off; inactive = mostly above about 10%;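 also: 100% = mean of DMSO negative control wells on the same plate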); conditions: P. berghei liver stage in HepG2, luciferase luminescence, concentration not given here; parasite load remaining: stronger effect = lower value; viability: measured here: HepG2 viability without parasites
[2] = stimulators of nuclear beta-catenin in C2C12, primary screen, imaging, WNT3A-conditioned medium, mouse C2C12, NPC library (AID 1117326; in the data active = nuclear beta-catenin stimulation mostly above about 4.2%, no sharp cut-off; inactive = mostly below about 10%); conditions: stronger effect = higher value
[3] = stimulators of insulin release from INS-1E, primary screen, cell-based, 5 mM glucose, NPC library (AID 1117329;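 active = compound raises insulin release from rat beta cells at 5 mM glucose, no numeric limit stated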); conditions: rat INS-1E insulin secretion, at 10 µM, stronger effect = higher value
[4] = growth inhibition of GSK3B-pretreated HCT116 cells – cell-based, CellTiter-Glo, 0.2 to 20 µM (AID 1117336;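 active = compounds lowering colon cancer cell viability after pretreatment blocking the GSK3B kinase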); conditions: HCT116 viability after GSK3B inhibitor, at 20 µM, stronger effect = higher value
[5] = inhibition of endothelial tube formation, primary screen, imaging, VEGF stimulated, CD31 staining, tube area, NPC library (AID 1117340;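 active = compound that reduces growth-factor-driven endothelial tube area in a mixed cell culture, no cutoff stated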); conditions: VEGF-stimulated ADSC/ECFC co-culture, at 10 µM, stronger effect = higher value
[6] = glucagon-like peptide 1 release enhancers, primary assay, NCI-H716 cell line, NPC library (AID 1117341;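 active = compound raises GLP1 secretion from the human gut endocrine cells, with no numeric limit stated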); conditions: NCI-H716 cells, at 10 µM, stronger effect = higher value
[7] = HCT116 colon cancer cell growth inhibition, primary screen, CellTiter-Glo luminescence, NPC library (AID 1117342;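 active = compounds that lower survival of HCT116 colon cancer cells in the luminescence readout, no numeric limit stated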); conditions: at 20 µM (top of the series)
[8] = CellTiter-Glo luminescent readout of SW480 viability loss, NPC library primary (AID 1117343;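 active = compounds that lower viability of the colon cancer cells in the luminescence readout, with no numeric limit stated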); conditions: CellTiter-Glo luminescence; at 20 µM (top of the series) unless noted
[9] = decreased DLD-1 cellular survival, CellTiter-Glo luminescent readout, NPC compound collection, primary HTS (AID 1117346;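 active = compounds that lower survival of DLD-1 colon cancer cells in the luminescence readout, no cutoff given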); conditions: DLD-1 viability, CellTiter-Glo luminescence; at 20 µM (top of the series)
[10] = differential killing of epithelial or mesenchymal cells, primary screen, imaging, PC-3E GFP, TEM4-18 mCherry, co-culture (AID 1345086;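 active = compounds killing one labelled cell type while sparing the other, by normalised counts and ratio limits, not self-fluorescent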;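 as to all read-outs here: cells exposed to compound for 72 h before imaging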;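 as to red/green cell ratio (normalised): normalised mesenchymal count divided by normalised epithelial count so high means epithelial killing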); conditions: imaging cell counts, at 1 µM; for red/green cell ratio (normalised): actives lie on both sides, counts scaled to control wells, 1 = unselective
[11] = sensitizers of A549 cells to miR-34 induction, primary screen, imaging, A549 dox-inducible miR-34, nuclei and caspase counts (AID 1347080;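 active = compounds whose cell count with miR-34 switched on is under 0.7 times the count with it off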); conditions: A549 miR-34 inducible, Hoechst nuclei count, 48 h
[12] = survival rescue of mitochondrial mutant cells in low glucose, primary screen, MELAS cybrids, Rieske KO mouse fibroblasts, CellTiter-Glo (AID 1508586;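 active = mean z-score across replicates of 1.96 or higher in either the MELAS or the Rieske mutant cell line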;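 also: z relative to plate mean and SD of compound and empty wells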)
[13] = ovarian cancer cell viability with rucaparib, profiling panel, oncology-focused library, rucaparib conditional (AID 1508598); conditions: patient-derived ovarian cancer cells, CellTiter-Glo viability, 144 h, stronger effect = lower value
[14] = molecular target: NAD(+) hydrolase SARM1 (Homo sapiens) (UniProt Q6SZW1); experiment: SARM1 TIR NADase inhibitors, cell lysate, NAD-Glo luminescence (AID 1508614;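 active = compound whose remaining NAD level is above about 45 nM, limit read from the data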;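 also: higher remaining NAD means stronger inhibition of SARM1 NADase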); conditions: SAM-TIR HEK293T lysate NADase, at 1 µM, stronger effect = higher value
Sequence of NAD(+) hydrolase SARM1 (Homo sapiens) (Q6SZW1 whole entry, looked up): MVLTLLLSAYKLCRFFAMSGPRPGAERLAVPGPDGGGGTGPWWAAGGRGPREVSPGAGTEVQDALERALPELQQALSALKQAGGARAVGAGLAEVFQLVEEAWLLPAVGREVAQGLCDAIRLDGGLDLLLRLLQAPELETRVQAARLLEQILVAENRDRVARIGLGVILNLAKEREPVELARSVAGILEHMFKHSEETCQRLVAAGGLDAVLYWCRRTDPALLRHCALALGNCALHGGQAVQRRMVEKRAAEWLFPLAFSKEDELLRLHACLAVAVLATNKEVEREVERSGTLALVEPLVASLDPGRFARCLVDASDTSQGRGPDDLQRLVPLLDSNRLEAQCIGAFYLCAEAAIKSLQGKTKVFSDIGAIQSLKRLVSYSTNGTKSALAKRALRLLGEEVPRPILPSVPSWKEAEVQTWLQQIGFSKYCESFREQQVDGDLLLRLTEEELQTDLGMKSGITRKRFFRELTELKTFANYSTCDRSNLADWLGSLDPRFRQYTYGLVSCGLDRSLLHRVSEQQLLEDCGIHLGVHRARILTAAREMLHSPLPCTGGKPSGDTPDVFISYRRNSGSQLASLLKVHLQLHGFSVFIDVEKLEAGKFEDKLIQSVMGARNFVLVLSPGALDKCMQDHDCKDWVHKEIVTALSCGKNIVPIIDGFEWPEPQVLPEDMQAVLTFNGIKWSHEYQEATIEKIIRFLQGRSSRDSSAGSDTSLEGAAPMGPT

[15] = measured here: epithelial PC-3E GFP cell survival
[16] = measured here: mesenchymal TEM4-18 mCherry cell survival
[17] = stronger effect = lower value, cell number ratio, induced over uninduced
[18] = measured here: relative caspase fold change +Dox/-Dox
[19] = measured here: total cells with miR-34 induction, stronger effect = lower value
[20] = measured here: total cells without miR-34 induction
[21] = MELAS cybrid survival, CellTiter-Glo 48 h, stronger effect = higher value
[22] = Rieske KO mouse fibroblast survival, CellTiter-Glo 72 h

CN(N=O)C(=O)N[C@@H]1[C@@H](O)[C@H](O)[C@@H](CO)O[C@@H]1O
active: viability ([13]; at 0.00488 µM, OCI-P5x cells, with rucaparib 20 µM, 100% = cells with rucaparib alone) 97.2% | viability ([13]; at 0.313 µM, OCI-P5x cells, with rucaparib 20 µM, 100% = cells with rucaparib alone) 98.9% | viability ([13]; at 1.25 µM, OCI-C5x cells, with rucaparib 10 µM, 100% = cells with rucaparib alone) 97.9% | viability ([13]; at 1.25 µM, OCI-P5x cells, with rucaparib 20 µM, 100% = cells with rucaparib alone) 87.8% | viability ([13]; at 5 µM, OCI-P5x cells, with rucaparib 20 µM, 100% = cells with rucaparib alone) 87.3% | viability ([13]; at 5 µM, OCI-P5x cells, without rucaparib) 98.1%
0.95: normalised cell number [10, 15]
1.08: normalised cell number [10, 16]
8550 and 11000: cell count [11, 19]
0.385: z-score [12, 22]
10200 and 12600: cell count [11, 20]
inactive: parasite load remaining [1] 90.3% and 138% and 42.6% | nuclear beta-catenin stimulation ([2]; at 10 µM) 0.9% | insulin secretion stimulation [3] 0.5% | viability decrease [4] -5.6% | tube area decrease [5] 10.3% | GLP1 secretion stimulation [6] 0.8% | inhibition of viability [7] -6.13% | viability decrease (inhibition) [8] 42% | viability decrease (inhibition) [9] -37.7% | red/green cell ratio (normalised) [10] 1.14 | fold change [11, 17] 0.837 and 0.877 | z-score [12, 21] 0.426 | viability ([13]; at 0.000305 µM, OCI-C5x cells, with rucaparib 10 µM, 100% = cells with rucaparib alone) 107% | viability ([13]; at 0.000305 µM, OCI-C5x cells, without rucaparib) 111% | viability ([13]; at 0.000305 µM, OCI-P5x cells, with rucaparib 20 µM, 100% = cells with rucaparib alone) 108% | viability ([13]; at 0.000305 µM, OCI-P5x cells, without rucaparib) 121% | viability ([13]; at 0.00122 µM, OCI-C5x cells, with rucaparib 10 µM, 100% = cells with rucaparib alone) 110% | viability ([13]; at 0.00122 µM, OCI-C5x cells, without rucaparib) 114% | viability ([13]; at 0.00122 µM, OCI-P5x cells, with rucaparib 20 µM, 100% = cells with rucaparib alone) 101% | viability ([13]; at 0.00122 µM, OCI-P5x cells, without rucaparib) 115% | viability ([13]; at 0.00488 µM, OCI-C5x cells, with rucaparib 10 µM, 100% = cells with rucaparib alone) 102% | viability ([13]; at 0.00488 µM, OCI-C5x cells, without rucaparib) 121% | viability ([13]; at 0.00488 µM, OCI-P5x cells, without rucaparib) 113% | viability ([13]; at 0.0195 µM, OCI-C5x cells, with rucaparib 10 µM, 100% = cells with rucaparib alone) 111% | viability ([13]; at 0.0195 µM, OCI-C5x cells, without rucaparib) 114% | viability ([13]; at 0.0195 µM, OCI-P5x cells, with rucaparib 20 µM, 100% = cells with rucaparib alone) 100% | viability ([13]; at 0.0195 µM, OCI-P5x cells, without rucaparib) 116% | viability ([13]; at 0.0781 µM, OCI-C5x cells, with rucaparib 10 µM, 100% = cells with rucaparib alone) 106% | viability ([13]; at 0.0781 µM, OCI-C5x cells, without rucaparib) 122% | viability ([13]; at 0.0781 µM, OCI-P5x cells, with rucaparib 20 µM, 100% = cells with rucaparib alone) 104% | viability ([13]; at 0.0781 µM, OCI-P5x cells, without rucaparib) 112% | viability ([13]; at 0.313 µM, OCI-C5x cells, with rucaparib 10 µM, 100% = cells with rucaparib alone) 106% | viability ([13]; at 0.313 µM, OCI-C5x cells, without rucaparib) 126% | viability ([13]; at 0.313 µM, OCI-P5x cells, without rucaparib) 113% | viability ([13]; at 1.25 µM, OCI-C5x cells, without rucaparib) 109% | viability ([13]; at 1.25 µM, OCI-P5x cells, without rucaparib) 105% | viability ([13]; at 5 µM, OCI-C5x cells, with rucaparib 10 µM, 100% = cells with rucaparib alone) 103% | viability ([13]; at 5 µM, OCI-C5x cells, without rucaparib) 101%
2.9%: nuclear beta-catenin stimulation ([2]; stimulation, at 2 µM)
97.3% and 74.3% and 97.4%: viability [1]
1.24 and 1.12: fold change [11, 18]

Clc1ccc(C(Cn2ccnc2)OCc2ccsc2Cl)c(Cl)c1 (stereo not drawn)
0.7%: nuclear beta-catenin stimulation ([2]; stimulation, at 2 µM)
0.97: normalised cell number [10, 16]
-0.152 and 0.306 and -0.538: z-score [12, 22]
7290 and 10300 and 7120: cell count [11, 19]
7930 and 12000 and 7980: cell count [11, 20]
inactive: parasite load remaining [1] 37.3% and 6.58% | nuclear beta-catenin stimulation ([2]; at 10 µM) 4.5% | insulin secretion stimulation [3] 0.9% | GLP1 secretion stimulation [6] 10.8% | red/green cell ratio (normalised) [10] 1.15 | fold change [11, 17] 0.919 and 0.86 and 0.892 | z-score [12, 21] -0.0566 and 0.885 and 0.0763 | remaining NAD [14] 10 nM
active: viability decrease [4] 100% | tube area decrease [5] 110% | inhibition of viability [7] 100% | viability decrease (inhibition) [8] 123% | viability decrease (inhibition) [9] 103%
0.85: normalised cell number [10, 15]
97.8% and 62%: viability [1]
0.876 and 3.84 and 1.06: fold change [11, 18]
